# Source: PubChem BioAssay (NCATS)
# Inconclusive results are not listed. Calls of active or inactive are those of the source. Calls follow the shape of the dose curve; as a rule, active = well fitted cell-killing curve with a large enough effect; inconclusive = small, poorly fitted or top-dose-only effect; inactive = flat fitted curve, though single readings scatter.
# Assay: qHTS of pediatric cancer cell lines to identify multiple opportunities for drug repurposing: Primary screen for BT-12 cells (AID 1347101);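 also: plate controls were DMSO for no effect and bortezomib positive control for full effect; nearly all actives have a fitted effect of over 25% in size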
# Conditions: BT-12 viability, CellTiter-Glo luminescence, 48 h; series mostly up to 57.3 µM; activity change, negative = cytotoxic: at the top concentration
# Source text: Drug repurposing or repositioning has been offered as a strategy for drug development in oncology programs. This approach has special potential for childhood cancers and other rare or orphan diseases, where the expected return on new drug development has been a disincentive to pharmaceuticals.
# In this project we exploit the poly-pharmacology of drugs to discover new indications via phenotypic screening of a panel of 19 well-characterized cell lines derived from solid tumors seen in children and adolescents. The goal is to identify approved drugs with previously unrecognized anticancer properties that has the potential to reveal new mechanisms and biological processes involved in carcinogenesis or drug resistance. We employed a titration-based paradigm (quantitative high-throughput screening or qHTS), where all compounds were tested at multiple concentrations for their effect on cell viability. Concentration-response curves (CRCs) were derived directly from the primary screen, and both potency and efficacy values were used to identify compounds with robust bioactivity profiles. We screened the NIH Chemical Genomics Center (NCGC) Pharmaceutical Collection (NPC) and Mechanism Interrogation Plate (MIPE) small molecule collections of approved and investigational compounds against these cell lines; and measured metabolically active cells after 48 hours of compound treatment as a proxy for cell viability.
# Assay Submitter: Nathalia J. Martinez, National Center for Advancing Translational Sciences, National Institutes of Health, Rockville, MD, USA; email: natalia.martinez@nih.gov
# [1] Shen, M et al. Quantitative high-throughput phenotypic screening of pediatric cancer cell lines identifies multiple opportunities for drug repurposing. Oncotarget 2017 Dec 19;9(4):4758-4772. PMID 29435139.
# The cells were obtained from University of North Carolina (UNC), Pediatric Preclinical Testing Program (PPT), and Coriell Institute (CI).
# qHTS cell viability assay:
# Cells were assayed in growth media at a density of 500-1,000 cells/well. Five microliters of cells were dispensed into 1,536-well, white, solid-bottom, TC-treated plates (Greiner Bio One) using a multidrop dispenser and incubated at 37 degrees C, 5% CO2, under a humidified atmosphere for 5 hours. Twenty-three nanoliters of compounds and controls (neutral control DMSO or positive control bortezomib at final concentration of 2.3 µM) were subsequently transferred by Kalypsys pintool. For primary screens, the MIPE collection was tested at 11-point dilutions (final concentrations range from 0.78 nM to 46 µM) and the NPC collection at 8-point dilutions (final concentrations range from 0.59 nM to 46 µM). Compounds tested in follow-up screens were assayed at 11-point dilutions. Cells were incubated for 48 hours, followed by addition of 3 µL of CellTiter-Glo (Promega). After a 15 min incubation at room temperature, samples were analyzed for luminescence intensity using a ViewLux High-throughput CCD imager equipped with clear filters.
SMILES,"activity change, negative = cytotoxic",Potency
CCCOC(=O)c1cncn1C(C)c1ccccc1 (stereo not given),2.97% (inactive),–
C[C@]12CC[C@H]3[C@@H](CCC4=CC(=O)CC[C@@H]43)[C@@H]1CC[C@@H]2OC(=O)CCc1ccco1,-2.99% (inactive),–
C[C@]12Cc3cn[nH]c3C[C@@H]1CC[C@@H]1[C@@H]2CC[C@@]2(C)[C@H]1CC[C@]2(C)O,-7.36% (inactive),–
Clc1ccccc1N1CCNCC1,10% (inactive),–
CC(=O)NC1CCSC1=O (stereo not given),17.6% (inactive),–
CCC(CC)(CNC(=O)CCCO)c1cccc(OC)c1,15.6% (inactive),–
Nc1ccccc1C(=O)O,8.13% (inactive),–
O=c1[nH]oc2c1CCNC2,3.62% (inactive),–
CCN(CC)CCc1c[nH]c2ccccc12,-8.2% [at 194 µM] (inactive),–
COC(=O)C(Cl)C(=O)OC,4.73% (inactive),–
NCCc1ccc(O)cc1,10.7% (inactive),–
COc1ccc2c3c1O[C@H]1[C@H](O)CC[C@H]4[C@@H](C2)N(C)CC[C@@]341,1.34% [at 116 µM] (inactive),–
c1ccc2c(c1)sc1ccccc12,6.23% (inactive),–
CCC1(CC)C(=O)C=CNC1=O,5.65% (inactive),–
COc1cc(OC)c(OC)cc1C=O,–,inactive
C[C@H](N)C(=O)c1ccccc1,-4.34% [at 194 µM] (inactive),–
C[C@]12CC[C@@H]3c4ccc(OC(=O)N(CCCl)CCCl)cc4CC[C@H]3[C@@H]1CC[C@@H]2OP(=O)(O)O,18.4% (inactive),–
COP(=S)(OC)Oc1cc(Cl)c(Cl)cc1Cl,8.4% (inactive),–
CC[N+]1(CC)CCC(OC(=O)C(O)(c2ccccc2)c2ccccc2)C1 (stereo not given),2.63% (inactive),–
COP(=S)(OC)Oc1ccc(SC)c(C)c1,0.896% (inactive),–

SMILES,"activity change, negative = cytotoxic",Potency
O=C1c2ccccc2C(=O)c2ccccc21,12.6% [at 20.1 µM] (inactive),–
CC(C)N(CCC(C(N)=O)(c1ccccc1)c1ccccn1)C(C)C (stereo not given),0.872% (inactive),–
COc1cc(CCN)cc(OC)c1OC,-22% [at 116 µM] (inactive),–
CN(C)CCc1c[nH]c2cccc(OP(=O)(O)O)c12,-12.6% [at 116 µM] (inactive),–
ClCCN1CCCC1,10.2% (inactive),–
O=C1OC(CCN2CCCCC2)OC1(c1ccccc1)c1ccccc1 (stereo not given),-1.88% (inactive),–
COc1ccc2c(c1OC)C(=O)O[C@H]2[C@@H]1c2cc3c(cc2CCN1C)OCO3,11.9% (inactive),–
C=CCC1(C(C)CC)C(=O)NC(=O)NC1=O (stereo not given),5.36% (inactive),–
NNc1ccccc1,8.95% (inactive),–
CC(NC(C)(C)C)C(=O)c1cccc(Cl)c1 (stereo not given),–,inactive
CCN[C@H](C)Cc1cccc(C(F)(F)F)c1,-18.9% [at 116 µM] (inactive),–
CCOC(=O)CC(SP(=S)(OC)OC)C(=O)OCC (stereo not given),–,inactive
O=C1CN=C(c2ccccc2)c2cc([N+](=O)[O-])ccc2N1,-2.31% (inactive),–
O=c1oc2ccccc2c(O)c1Cc1c(O)c2ccccc2oc1=O,5.73% (inactive),–
Cc1ncsc1CCCl,14.5% (inactive),–
Nc1nc(N)nc(NC2CC2)n1,2.94% (inactive),–
C[C@@H](N)[C@@H](O)c1ccccc1,10.2% (inactive),–
CC(=O)C1CCOC1=O (stereo not given),7.94% (inactive),–
CNC(C)(C)Cc1ccccc1,-0.577% (inactive),–
CC1(C)C(C=C(Cl)Cl)C1C(=O)OC(C#N)c1cccc(Oc2ccccc2)c1 (stereo not given),1.54% (inactive),–
